Pf apPOL block – Pf-apPOL inhibitors, biochemical, fluorescence; 210,000 compounds, 0.25% hits; Recombinant Pf-apPOL, molecular beacon fluorescence, 1.5 h; inhibition, % at 10 µM; AID 1794808, 2022
mHTT-CaM PPI inh – mutant huntingtin-calmodulin interaction inhibitors – biochemical, AlphaScreen, primary screen; AID 1671202, 2021; AlphaScreen His-mHTT/GST-CaM binding, luminescence; 190,000 compounds, 3.6% hits; inhibition, % at 15 µM; P42858
Target sequence (P42858 whole entry, looked up, change not shown): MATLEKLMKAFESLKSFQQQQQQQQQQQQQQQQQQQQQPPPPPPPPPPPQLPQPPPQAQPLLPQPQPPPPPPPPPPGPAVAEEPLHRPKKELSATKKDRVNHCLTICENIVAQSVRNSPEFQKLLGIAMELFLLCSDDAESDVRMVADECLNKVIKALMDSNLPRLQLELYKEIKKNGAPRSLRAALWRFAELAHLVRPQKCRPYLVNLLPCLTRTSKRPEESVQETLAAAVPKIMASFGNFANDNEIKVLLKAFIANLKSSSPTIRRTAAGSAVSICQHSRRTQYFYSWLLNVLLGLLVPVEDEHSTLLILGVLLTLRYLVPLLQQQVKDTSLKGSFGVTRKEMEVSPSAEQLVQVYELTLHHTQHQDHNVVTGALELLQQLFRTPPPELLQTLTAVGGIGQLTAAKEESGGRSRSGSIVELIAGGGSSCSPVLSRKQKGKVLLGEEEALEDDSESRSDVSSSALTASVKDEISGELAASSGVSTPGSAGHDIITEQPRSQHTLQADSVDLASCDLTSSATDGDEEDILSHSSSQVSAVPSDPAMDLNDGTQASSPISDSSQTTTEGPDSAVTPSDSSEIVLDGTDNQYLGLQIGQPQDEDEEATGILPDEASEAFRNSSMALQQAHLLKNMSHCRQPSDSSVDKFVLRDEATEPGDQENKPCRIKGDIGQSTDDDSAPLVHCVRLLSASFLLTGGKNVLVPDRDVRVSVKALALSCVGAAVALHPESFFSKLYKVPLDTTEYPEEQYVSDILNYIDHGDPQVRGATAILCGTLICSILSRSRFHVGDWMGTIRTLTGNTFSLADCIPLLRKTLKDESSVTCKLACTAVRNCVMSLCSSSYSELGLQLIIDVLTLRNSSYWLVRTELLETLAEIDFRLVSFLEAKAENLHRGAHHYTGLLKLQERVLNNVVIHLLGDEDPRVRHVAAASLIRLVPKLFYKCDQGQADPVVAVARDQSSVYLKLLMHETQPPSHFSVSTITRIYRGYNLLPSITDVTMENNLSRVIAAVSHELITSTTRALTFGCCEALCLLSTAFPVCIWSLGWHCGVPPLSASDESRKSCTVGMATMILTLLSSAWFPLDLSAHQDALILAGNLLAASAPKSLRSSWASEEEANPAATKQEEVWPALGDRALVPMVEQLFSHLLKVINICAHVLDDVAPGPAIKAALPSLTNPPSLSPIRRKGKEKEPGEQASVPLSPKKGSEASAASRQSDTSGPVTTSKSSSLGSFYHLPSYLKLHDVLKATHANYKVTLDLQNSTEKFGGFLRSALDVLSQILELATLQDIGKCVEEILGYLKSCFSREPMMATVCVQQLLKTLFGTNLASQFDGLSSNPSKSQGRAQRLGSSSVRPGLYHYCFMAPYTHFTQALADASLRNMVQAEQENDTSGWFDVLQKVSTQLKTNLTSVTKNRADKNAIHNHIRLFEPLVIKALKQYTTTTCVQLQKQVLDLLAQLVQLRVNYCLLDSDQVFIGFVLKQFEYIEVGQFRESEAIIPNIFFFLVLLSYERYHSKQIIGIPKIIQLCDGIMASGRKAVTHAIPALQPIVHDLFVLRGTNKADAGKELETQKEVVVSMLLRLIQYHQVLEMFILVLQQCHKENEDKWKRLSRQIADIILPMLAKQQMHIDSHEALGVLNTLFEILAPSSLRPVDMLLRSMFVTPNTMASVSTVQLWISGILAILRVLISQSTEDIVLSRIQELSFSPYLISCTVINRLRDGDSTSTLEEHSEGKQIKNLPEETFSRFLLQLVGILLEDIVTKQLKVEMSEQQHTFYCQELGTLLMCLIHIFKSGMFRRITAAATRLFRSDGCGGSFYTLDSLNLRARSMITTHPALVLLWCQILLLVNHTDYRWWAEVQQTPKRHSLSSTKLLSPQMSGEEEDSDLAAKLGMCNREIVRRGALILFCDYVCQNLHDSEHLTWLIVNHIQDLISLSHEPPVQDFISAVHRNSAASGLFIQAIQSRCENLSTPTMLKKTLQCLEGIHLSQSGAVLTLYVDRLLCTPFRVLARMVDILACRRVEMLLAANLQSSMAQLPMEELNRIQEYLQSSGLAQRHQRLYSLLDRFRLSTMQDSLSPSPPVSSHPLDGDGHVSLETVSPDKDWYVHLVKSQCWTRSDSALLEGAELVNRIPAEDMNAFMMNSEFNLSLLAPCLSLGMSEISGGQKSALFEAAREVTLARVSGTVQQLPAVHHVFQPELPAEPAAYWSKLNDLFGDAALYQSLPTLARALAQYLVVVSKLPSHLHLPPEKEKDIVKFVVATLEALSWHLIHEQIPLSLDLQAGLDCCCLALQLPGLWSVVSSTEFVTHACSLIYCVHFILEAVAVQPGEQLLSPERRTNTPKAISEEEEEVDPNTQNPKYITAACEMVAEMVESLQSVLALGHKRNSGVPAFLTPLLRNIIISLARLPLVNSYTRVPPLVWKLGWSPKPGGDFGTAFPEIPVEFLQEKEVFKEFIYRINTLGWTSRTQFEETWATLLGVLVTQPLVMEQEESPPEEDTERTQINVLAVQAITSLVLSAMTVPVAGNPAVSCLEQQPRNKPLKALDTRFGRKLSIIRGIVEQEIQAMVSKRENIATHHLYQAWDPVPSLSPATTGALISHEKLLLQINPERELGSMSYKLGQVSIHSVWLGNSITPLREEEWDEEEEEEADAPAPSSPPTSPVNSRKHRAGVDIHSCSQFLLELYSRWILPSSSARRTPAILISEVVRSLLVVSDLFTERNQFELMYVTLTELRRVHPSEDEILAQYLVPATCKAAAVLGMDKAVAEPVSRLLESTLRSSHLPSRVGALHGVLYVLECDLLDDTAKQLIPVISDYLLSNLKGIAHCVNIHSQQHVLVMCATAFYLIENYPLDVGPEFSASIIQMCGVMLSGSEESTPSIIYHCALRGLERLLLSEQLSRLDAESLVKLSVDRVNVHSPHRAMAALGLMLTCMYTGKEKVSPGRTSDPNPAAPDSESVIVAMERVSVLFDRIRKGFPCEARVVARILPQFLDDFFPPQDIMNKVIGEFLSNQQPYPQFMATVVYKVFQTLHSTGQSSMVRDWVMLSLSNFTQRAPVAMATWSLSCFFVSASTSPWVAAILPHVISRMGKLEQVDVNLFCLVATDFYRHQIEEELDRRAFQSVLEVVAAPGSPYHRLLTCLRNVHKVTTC
A number is an active result; - = inactive; . = no result shown; ! = a repeat was not active. An excerpt weighted towards active compounds, which were near 3.5% of everything screened. Cut-off read from the data, not from the text of the source: active = inhibition above about 50%; inactive = the rest.

SMILES | Pf apPOL block | mHTT-CaM PPI inh
CCc1c(C)nc(SCc2ccc(C(F)(F)F)cc2)[nH]c1=O | - | -
Cc1ccnc(N2CCCC(C(=O)N3CCCCC3)C2)n1 (stereo not given) | - | -
COc1cccc(CN2CCc3nc(Nc4ccc5c(c4)OCCO5)ncc3C2)c1OC | - | -
CCN(CC)C1C(=O)Nc2ccc(Cl)cc2C1c1ccccc1 (stereo not given) | - | 95
O=C1NN(c2ccc([N+](=O)[O-])cc2[N+](=O)[O-])C(=O)C2C1C1C=CC2C12CC2 (stereo not given) | - | -
O=C(Cc1ccc(Br)cc1)N1CCN(c2ccc([N+](=O)[O-])cc2)CC1 | - | -
O=[N+]([O-])c1ccc(O)c(/C=C/c2ccc3cccc(O)c3n2)c1 | - | 60
Cc1[nH]c2ccccc2c1C(=O)CN1CCCC1 | - | 59
COc1cc(C(=O)Nc2nc(-c3ccc(Cl)cc3)cs2)cc(OC)c1OC | - | -
Cc1nnc(N2C(=O)C(O)=C(C(=O)c3ccco3)C2c2cccc([N+](=O)[O-])c2)s1 (stereo not given) | - | -
O=C(c1cccnc1)N1CCC(CCOCc2cccc(F)c2)CC1 | - | -
COc1cc(CN2CCc3nc(Nc4ccc5c(c4)OCO5)ncc3C2)ccc1OC(C)C | - | 82.1
COc1ccc(C2Cn3nnc(C(=O)NCc4ccc(F)cc4Cl)c3CO2)cc1 (stereo not given) | - | -
O=C(Oc1ccc2c(-c3cc4ccccc4oc3=O)cc(=O)oc2c1)C1CC1 | - | -
C=CCn1c(N=Cc2ccc(Cl)cc2)nc2ccccc21 | - | -
Cc1cc(C)c(NS(=O)(=O)c2ccc(NC(=O)COc3ccc(Cl)cc3)cc2)c(C)c1 | - | -
CCN(Cc1ccccc1)S(=O)(=O)c1ccc(F)c(C(=O)Nc2cc(C)ccc2OC)c1 | - | -
COc1ccc(C(NC(C)=O)c2cc([N+](=O)[O-])c3cccnc3c2O)cc1 (stereo not given) | - | 100.0
CCOc1cc(/C=C2\C(=O)ON=C2C)cc(Cl)c1OCc1ccc(F)cc1 | - | 93
Cc1cc(OCC(=O)N2N=C(C3CCCCC3)CC2(O)C(F)(F)F)ccc1Cl (stereo not given) | - | 100
CCN(CC)S(=O)(=O)c1ccc2nc(NC(=O)c3ccc4ccccc4n3)sc2c1 | - | -
O=C1C(=O)N(Cc2ccc(Br)cc2)c2ccccc21 | - | 70
O=C(c1cccc(F)c1)N1CCC(n2nc(-c3ccsc3)ccc2=O)CC1 | - | 95
COc1ccc(C2CC(=O)C3=C(C2)Nc2ccccc2NC3c2ccncc2)cc1 (stereo not given) | - | -
CCOc1ccc(Cl)cc1/C=C1\NC(=O)N(CC(=O)Nc2ccccc2)C1=O | - | -
SMILES | Pf apPOL block | mHTT-CaM PPI inh
Cc1ccc(-c2csc(N3N=C(c4ccc([N+](=O)[O-])cc4)CC3=O)n2)cc1 | - | 53
CC(=O)NC(c1ccc(Cl)cc1)c1cc(Cl)c2cccnc2c1O (stereo not given) | - | 74.0
CCOC(=O)c1csc(NC(=O)CCCn2nc(-c3ccc(F)cc3)ccc2=O)n1 | - | -
CCn1cc(S(=O)(=O)CC(=O)Nc2ccc(Br)cc2)c2ccccc21 | - | -
COCC(=O)NCCc1ccc(OC)c(OC)c1 | 98.3 | -
COc1ccc(C2Nc3c(OC)ccc(Cl)c3C3C=CCC32)cc1[N+](=O)[O-] (stereo not given) | - | 62
Cc1ccc(C(=O)n2cnc3ccccc32)o1 | - | -
COc1ccc(OC)c(Nc2ncc3c(n2)CCN(Cc2cccc(F)c2F)C3)c1 | - | -
Fc1ccc(Nc2ncc3c(n2)CCN(Cc2ccc4c(c2)OCCO4)C3)cc1 | - | -
Oc1ccc(Cl)c2c1NC(c1ccc(Cl)cc1)C1CC=CC21 (stereo not given) | - | 100
COC(=O)C1=C(N)Oc2c(oc(CO)cc2=O)C1c1ccc(Cl)c(Cl)c1 (stereo not given) | - | 70
O=c1/c(=C/c2ccccc2Cl)sc2ncnn12 | - | -
COc1ccc(S(=O)(=O)NCc2ccc(Cl)cc2)c2cccnc12 | - | -
COc1ccc(C=C2SC(=S)N(CCc3ccc(O)cc3)C2=O)c(OC)c1 | - | 77.3
COc1ccc(Nc2nc(Cl)nc(Nc3ccc(OC)c(OC)c3)n2)cc1OC | - | -
OC(COCC12CC3CC(CC(C3)C1)C2)CN1CCN(c2ccccc2)CC1 (stereo not given) | - | 57
CCOc1ncccc1C(=O)Nc1cccc(-c2ccc3nnc(C)n3n2)c1 | - | -
COc1cc(/C=C2\C(=O)ON=C2C)cc(Br)c1OCc1ccc(F)cc1 | - | -
O=C(NCc1ccc(Cl)cc1)c1ccc(Oc2nccnc2N2CCSCC2)cc1 | - | -
Cc1cc(NC(=O)c2ccc(-n3ccnc3)nn2)no1 | - | 54
COc1ccc(N2CCN(C(=O)CCSc3ccccc3)CC2)cc1 | - | -
CCc1c(C2CCN(C(=O)c3ccn(CC)n3)CC2)noc1N | - | -
O=C(CSc1nnnn1-c1ccccc1)NC1CCCC1 | - | -
Cc1ccc(C2C3CCCC=C3C(C#N)C(N)C2(C#N)C#N)s1 (stereo not given) | . | -
COc1ccc(C2=COC3(CCCN(C(=O)c4ccccc4)C3)C2)cc1 (stereo not given) | - | 64.6
SMILES | Pf apPOL block | mHTT-CaM PPI inh
Cc1ccc(C)c(N2CCN(C(=O)c3ccc(SCc4cccnc4)c([N+](=O)[O-])c3)CC2)c1 | - | 65
CC(C)(C)c1ccc(-c2nn(CN3CCC(c4ccccc4)C3)c(=S)n2-c2ccccc2)cc1 (stereo not given) | . | -
COc1ccc2nc(N3CCC(C(=O)NCCc4ccccc4)CC3)sc2c1 | - | -
O=C(O)Cc1nc(-c2cccnc2)n[nH]1 | - | -
CCC(=O)NC(c1ccc2c(c1)OCO2)c1cc(Cl)c2cccnc2c1O (stereo not given) | - | 96
O=C1NC2=C(C(=O)c3ccccc32)C(c2ccccc2)N1 (stereo not given) | - | -
COc1ccc(/C=C2\C(C)=C(C#N)c3nc(N)c(C#N)c(C)c32)cc1Br | - | -
COc1ccc(-n2nc3c(c2NC(=O)C2CCCC2)CSC3)cc1 | - | -
COc1ccc(C)cc1NCc1ccncc1 | - | -
O=C1C(=CC=CC2=C(O)c3ccccc3S2(=O)=O)S(=O)(=O)c2ccccc21 | . | 57
COC(=O)c1ccc(C=C2SC(=S)N(C(CC(=O)O)C(=O)O)C2=O)cc1 (stereo not given) | - | -
Cc1ccccc1CN1CCCN(c2cccc(NC(=O)C(C)C)c2)C1=O | - | -
Cc1c(C(=O)NC(C)C)oc2ccc(S(=O)(=O)N3CCCCC3)cc12 | - | -
COc1ccccc1N1CCN(C(=O)c2ccc(-c3cccnc3)nc2)CC1 | - | -
Cc1oc2ccn(Cc3ccc(F)cc3)c(=O)c2c1C(=O)NC(C)C | - | 80.4
Cc1ccc(C)c(N2CCN(C(=O)c3c(C)sc4ccn(C)c(=O)c34)CC2)c1 | - | 92
Cc1cc(-c2nnc(COc3ccc4c(c3C)OC(C)(C)CC4=O)o2)ccc1[N+](=O)[O-] | - | .
CC1CC(C)CN(c2cc(NCCCC(=O)O)c3c4c(onc24)-c2ccccc2C3=O)C1 (stereo not given) | - | 65
CSc1nc2c(c(=O)[nH]1)C1(CCCCC1)Cc1ccccc1-2 | - | -
Cc1nc2c(C(=O)NCc3ccccc3)cnn2c(C)c1Cc1ccccc1F | - | -
O=C1[C@H](Cc2ccccc2)NCCCC[C@@H](c2ccco2)N1Cc1ccccc1 | - | -
O=C1C([N+](=O)[O-])=C(O)c2cccc3cccc1c23 | 70.3 | .

Source: PubChem BioAssay (University of Kansas High Throughput Screening Laboratory)
